# Laboratory results: PubChem BioAssay AID1159580 (chemical genetic matrix, 2015)
# Where “and” joins values, the source holds several entries; their conditions need not be identical. Equal values may be shown once. About 2,000 (36%) of roughly 5,500 compounds were called active. Another 18% or so got no clear call; they are omitted. No stated cut-off is given here; in the data, active means normalized growth mostly below about 0.91 (no sharp cut-off); inconclusive means no clear call, values can overlap the other calls; inactive means mostly above about 0.92. Some of the results follow. Some structures have more than one record in an assay (separate samples or runs), and their calls can disagree.
# Experiment: chemical genetic growth profiling, strain panel (AID 1159580);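 further: tested at 20 µM; growth read once vehicle control cultures reached saturation at 30 °C; 1 = growth at the plate median or of vehicle wells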
# Conditions: S. cerevisiae deletion strains, growth OD
compound,measurement,setting,value
CN1CCc2cccc3c2C1Cc1ccc(O)c(O)c1-3 (stereo unspecified),normalized growth,"locus YJR075W, strain HOC1, stronger effect = lower value",1 (inactive) and 0.35 (active)
same,normalized growth,"locus YKL009W, strain mrt4, stronger effect = lower value",1.01 (inactive)
same,normalized growth,"locus YKL068W, stronger effect = lower value",0.996 (inactive)
same,normalized growth,"locus YKL085W, strain MDH1 (second series), stronger effect = lower value",1 (inactive)
same,normalized growth,"locus YKL085W, strain MDH1, stronger effect = lower value",1 (inactive)
same,normalized growth,"locus YKL160W, strain elf1, stronger effect = lower value",0.871 (active)
same,normalized growth,"locus YKL190W, strain CNB1, stronger effect = lower value",1.01 (inactive)
same,normalized growth,"locus YKR001C, strain vps1, stronger effect = lower value",1 (inactive)
same,normalized growth,"locus YKR026C, strain gcn3, stronger effect = lower value",1.01 (inactive)
same,normalized growth,"locus YKR091W, strain srl3, stronger effect = lower value",0.993 (inactive)
same,normalized growth,"locus YLL001W, strain dnm1, stronger effect = lower value",0.967 (inactive)
same,normalized growth,"locus YLL026W, stronger effect = lower value",0.988 (inactive)
same,normalized growth,"locus YLL041C, strain sdh2, stronger effect = lower value",0.995 (inactive)
same,normalized growth,"locus YLR027C, strain aat2, stronger effect = lower value",0.918 (active)
same,normalized growth,"locus YLR039C, strain RIC1, stronger effect = lower value",1.04 (inactive)
same,normalized growth,"locus YLR058C, strain SHM2, stronger effect = lower value",1.01 (inactive)
same,normalized growth,"locus YLR102C, strain apc9, stronger effect = lower value",0.997 (inactive)
same,normalized growth,"locus YLR113W, strain HOG1, stronger effect = lower value",1.02 (inactive)
same,normalized growth,"locus YLR221C, strain rsa3, stronger effect = lower value",0.932 (inactive)
same,normalized growth,"locus YLR258W, strain gsy2, stronger effect = lower value",0.958 (inactive)
same,normalized growth,"locus YLR262C, strain YPT6 (second series), stronger effect = lower value",0.645 (active)
same,normalized growth,"locus YLR262C, strain YPT6, stronger effect = lower value",1.09 (inactive)
same,normalized growth,"locus YLR268W, strain sec22, stronger effect = lower value",1.01 (inactive)
same,normalized growth,"locus YLR320W, strain mms22, stronger effect = lower value",0.8 (active)
same,normalized growth,"locus YLR330W, strain CHS5, stronger effect = lower value",1.01 (inactive)
same,normalized growth,"locus YLR342W, strain FKS1 (second series), stronger effect = lower value",1.02 (inactive)
same,normalized growth,"locus YLR342W, strain FKS1, stronger effect = lower value",0.855 (active)
same,normalized growth,"locus YLR357W, strain rsc2, stronger effect = lower value",0.889 (inactive)
same,normalized growth,"locus YLR370C, strain arc18, stronger effect = lower value",0.96 (inactive)
same,normalized growth,"locus YLR371W, strain rom2, stronger effect = lower value",0.996 (inactive)
same,normalized growth,"locus YLR384C, strain iki3, stronger effect = lower value",1 (inactive)
same,normalized growth,"locus YLR418C, strain cdc73, stronger effect = lower value",1.01 (inactive)
same,normalized growth,"locus YML016C, strain PPZ1, stronger effect = lower value",1.01 (inactive)
same,normalized growth,"locus YML032C, strain rad52, stronger effect = lower value",0.99 (inactive)
same,normalized growth,"locus YML120C, strain ndi1, stronger effect = lower value",0.993 (inactive)
same,normalized growth,"locus YML124C, strain tub3, stronger effect = lower value",0.99 (inactive)
same,normalized growth,"locus YMR058W, strain fet3, stronger effect = lower value",0.573 (active)
same,normalized growth,"locus YMR078C, strain ctf18, stronger effect = lower value",0.988 (inactive)
same,normalized growth,"locus YMR125W, strain sto1, stronger effect = lower value",0.966 (inactive)
same,normalized growth,"locus YMR129W, stronger effect = lower value",1 (inactive)
same,normalized growth,"locus YMR205C, strain PFK2, stronger effect = lower value",0.93 (inactive)
same,normalized growth,"locus YMR223W, strain ubp8, stronger effect = lower value",0.994 (inactive)
same,normalized growth,"locus YMR231W, strain pep5, stronger effect = lower value",0.972 (inactive)
same,normalized growth,"locus YMR307W, strain GAS1, stronger effect = lower value",1.03 (inactive)
same,normalized growth,"locus YNL067W, strain RPL9B, stronger effect = lower value",0.998 (inactive)
same,normalized growth,"locus YNL071W, strain lat1, stronger effect = lower value",0.627 (active)
